# Shown is part of a subset that was picked to be rich in the strongest signals.
# Assays:
# Test in all cases: glycan array binding signal (z-score within array); higher = stronger binding
# Conditions in all cases: glycan notation: IUPAC condensed, linker removed
# [1] = biological target: Fuc(a1-2)Gal(b1-3)GalNAc(b1-4)[Neu5Ac(a2-3)]Gal(b1-4)Glc
# Outline: (§1)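 Glycan array binding is given as a within-array Z-score, which can be read as non-binding when negative. The arrays, 3228 of them, came from the Consortium for Functional Glycomics database and were retained only where the protein sequence was available. Z-scores were averaged across arrays of the same protein sequence at different concentrations or buffers and across linkers.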
# [2] = biological target: Fuc(a1-2)Gal(b1-3)GlcNAc6S
# Outline: as §1
# [3] = biological target: Fuc(a1-2)Gal(b1-3)[Fuc(a1-4)]GlcNAc(b1-2)Man(a1-3)[Fuc(a1-2)Gal(b1-3)[Fuc(a1-4)]GlcNAc(b1-2)Man(a1-3)]Man(b1-4)GlcNAc(b1-4)GlcNAc
# Outline: as §1
# [4] = biological target: Fuc(a1-2)Gal(b1-4)Glc6S
# Outline: as §1
# [5] = biological target: Fuc(a1-2)Gal(b1-4)GlcNAc(b1-2)[Fuc(a1-2)Gal(b1-4)GlcNAc(b1-4)]Man(a1-3)[Fuc(a1-2)Gal(b1-4)GlcNAc(b1-2)Man(a1-6)]Man(b1-4)GlcNAc(b1-4)GlcNAc
# Outline: as §1
# [6] = biological target: Fuc(a1-2)GlcNAc
# Outline: as §1
# [7] = biological target: Fuc(a1-2)[Gal(a1-3)]Gal(b1-3)GalNAc(b1-3)Gal(a1-4)Gal(b1-4)Glc
# Outline: as §1
# [8] = biological target: Fuc(a1-2)[Gal(a1-3)]Gal(b1-3)GlcNAc(b1-3)GalNAc
# Outline: as §1
# [9] = biological target: Fuc(a1-2)[Gal(a1-3)]Gal(b1-4)[Fuc(a1-3)]GlcNAc
# Outline: as §1
# [10] = biological target: Fuc(a1-2)[GalNAc(a1-3)]Gal(b1-4)[Fuc(a1-3)]GlcNAc(b1-3)GalNAc
# Outline: as §1
# [11] = biological target: Fuc(a1-2)[GalNAc(a1-4)]Gal(b1-4)GlcNAc
# Outline: as §1
# [12] = biological target: Fuc(a1-3)[Gal(b1-4)]GlcNAc(b1-3)Gal(b1-3)[Fuc(a1-4)]GlcNAc
# Outline: as §1
# [13] = biological target: Fuc(a1-3)[GalNAc(b1-4)]GlcNAc
# Outline: as §1
# [14] = biological target: Gal(a1-3)Gal(b1-3)Glc
# Outline: as §1
# [15] = biological target: Gal(a1-3)Gal(b1-4)GlcNAc(b1-2)Man(a1-3)[Gal(a1-3)Gal(b1-4)GlcNAc(b1-2)Man(a1-6)]Man(b1-4)GlcNAc(b1-4)GlcNAc
# Outline: as §1
# [16] = biological target: Gal(a1-3)GlcNAc
# Outline: as §1
# [17] = biological target: Gal(b1-3)GalNAc(a1-3)[Fuc(a1-2)]Gal(b1-4)Glc
# Outline: as §1
# [18] = biological target: Gal(b1-3)GalNAc(a1-3)[Fuc(a1-2)]Gal(b1-4)GlcNAc
# Outline: as §1
# [19] = biological target: Gal(b1-3)GlcNAc(a1-6)Gal(b1-4)GlcNAc
# Outline: as §1
# [20] = biological target: Gal(b1-3)GlcNAc(b1-3)Gal(b1-4)GlcNAc
# Outline: as §1
# [21] = biological target: Gal(b1-3)[Neu5Ac(a2-6)]GlcNAc(b1-4)Gal(b1-4)Glc
# Outline: as §1
# [22] = biological target: Gal(b1-4)GlcNAc
# Outline: as §1
# [23] = biological target: Gal(b1-4)GlcNAc(b1-2)[Gal(b1-4)GlcNAc(b1-4)]Man(a1-3)[Gal(b1-4)GlcNAc(b1-2)[Gal(b1-4)GlcNAc(b1-6)]Man(a1-6)]Man(b1-4)GlcNAc(b1-4)GlcNAc
# Outline: as §1
# [24] = biological target: Gal(b1-4)GlcNAc(b1-2)[Gal(b1-4)GlcNAc(b1-6)]Man(a1-6)[Gal(b1-4)GlcNAc(b1-2)Man(a1-3)]Man(b1-4)GlcNAc(b1-4)[Fuc(a1-6)]GlcNAc
# Outline: as §1
# [25] = biological target: Gal(b1-4)GlcNAc(b1-2)[Gal(b1-4)GlcNAc(b1-6)]Man(a1-6)[GlcNAc(b1-4)][Gal(b1-4)GlcNAc(b1-2)Man(a1-3)]Man(b1-4)GlcNAc(b1-4)GlcNAc
# Outline: as §1
# [26] = biological target: Gal3S(b1-4)[Fuc(a1-3)]Glc6S
# Outline: as §1
# [27] = biological target: GalNAc(b1-3)Gal(a1-4)Gal(b1-4)GlcNAc(b1-3)Gal(b1-4)Glc
# Outline: as §1
# [28] = biological target: GalNAc3S(b1-4)[Fuc(a1-3)]GlcNAc
# Outline: as §1
# [29] = biological target: GalNAc4S6S(b1-4)GlcNAc
# Outline: as §1
# [30] = biological target: Glc(a1-6)Glc(a1-6)Glc(a1-6)Glc
# Outline: as §1
# [31] = biological target: GlcNAc(a1-4)Gal(b1-4)GlcNAc(b1-3)Gal(b1-4)[Fuc(a1-3)]GlcNAc(b1-3)Gal(b1-4)[Fuc(a1-3)]GlcNAc
# Outline: as §1
# [32] = biological target: GlcNAc(b1-3)Gal(b1-4)GlcNAc(b1-2)[GlcNAc(b1-3)Gal(b1-4)GlcNAc(b1-6)]Man(a1-6)[GlcNAc(b1-3)Gal(b1-4)GlcNAc(b1-2)Man(a1-3)]Man(b1-4)GlcNAc(b1-4)GlcNAc
# Outline: as §1
# [33] = biological target: GlcNAc(b1-3)Gal(b1-4)GlcNAc(b1-3)Gal(b1-4)GlcNAc(b1-3)Gal(b1-4)GlcNAc(b1-3)Gal(b1-4)GlcNAc(b1-2)[GlcNAc(b1-3)Gal(b1-4)GlcNAc(b1-3)Gal(b1-4)GlcNAc(b1-3)Gal(b1-4)GlcNAc(b1-3)Gal(b1-4)GlcNAc(b1-6)]Man(a1-6)[GlcNAc(b1-3)Gal(b1-4)GlcNAc(b1-3)Gal(b1-4)GlcNAc(b1-3)Gal(b1-4)GlcNAc(b1-3)Gal(b1-4)GlcNAc(b1-2)Man(a1-3)]Man(b1-4)GlcNAc(b1-4)[Fuc(a1-6)]GlcNAc
# Outline: as §1
# [34] = biological target: GlcNAc(b1-3)[GlcNAc(b1-6)]Gal(b1-4)GlcNAc
# Outline: as §1
# [35] = biological target: GlcNAc(b1-3)[GlcNAc(b1-6)]GlcNAc
# Outline: as §1
# [36] = biological target: GlcNAc(b1-4)Gal(b1-4)GlcNAc
# Outline: as §1
# [37] = biological target: Man(a1-2)Man(a1-3)[Man(a1-2)Man(a1-6)]Man(a1-6)[Man(a1-2)Man(a1-2)Man(a1-3)]Man(b1-4)GlcNAc(b1-4)GlcNAc
# Outline: as §1
# [38] = biological target: Man(a1-2)Man(a1-3)[Man(a1-3)[Man(a1-6)]Man(a1-6)]Man(b1-4)GlcNAc(b1-4)GlcNAc
# Outline: as §1
# [39] = biological target: Man(a1-2)Man(a1-3)[Man(a1-6)]Man(a1-6)[Man(a1-2)Man(a1-3)]Man(b1-4)GlcNAc(b1-4)GlcNAc
# Outline: as §1
# [40] = biological target: Man(a1-3)[Man(a1-6)]Man(a1-6)[Man(a1-3)]Man(b1-4)GlcNAc(b1-4)GlcNAc
# Outline: as §1
# [41] = biological target: Neu5Ac(a2-3)Gal(b1-4)GlcNAc(b1-3)Gal(b1-4)GlcNAc(b1-3)Gal(b1-4)GlcNAc(b1-2)Man(a1-3)[Neu5Ac(a2-3)Gal(b1-4)GlcNAc(b1-3)Gal(b1-4)GlcNAc(b1-3)Gal(b1-4)GlcNAc(b1-2)Man(a1-6)]GalNAc
# Outline: as §1
# [42] = biological target: Neu5Ac(a2-3)Gal(b1-4)GlcNAc(b1-6)[Neu5Ac(a2-3)Gal(b1-3)]GalNAc
# Outline: as §1
# [43] = biological target: Neu5Ac(a2-3)Gal(b1-4)[Fuc(a1-3)]GlcNAc
# Outline: as §1
# [44] = biological target: Neu5Ac(a2-3)Gal(b1-4)[Fuc(a1-3)]GlcNAc(b1-3)GalNAc
# Outline: as §1
# [45] = biological target: Neu5Ac(a2-3)Gal6S(b1-4)[Fuc(a1-3)]GlcNAc
# Outline: as §1
# [46] = biological target: Neu5Ac(a2-6)Gal
# Outline: as §1
# [47] = biological target: Neu5Ac(a2-6)Gal(b1-4)GlcNAc(b1-2)Man(a1-6)Man(b1-4)GlcNAc(b1-4)GlcNAc
# Outline: as §1
# [48] = biological target: Neu5Ac(a2-6)Gal(b1-4)GlcNAc(b1-2)Man(a1-6)[Gal(b1-4)GlcNAc(b1-2)Man(a1-3)]Man(b1-4)GlcNAc(b1-4)GlcNAc
# Outline: as §1
# [49] = biological target: Neu5Ac(a2-6)Gal(b1-4)GlcNAc(b1-2)Man(a1-6)[GlcNAc(b1-2)Man(a1-3)]Man(b1-4)GlcNAc(b1-4)GlcNAc
# Outline: as §1
# [50] = biological target: Neu5Ac(a2-6)Gal(b1-4)GlcNAc(b1-6)GalNAc
# Outline: as §1
# [51] = biological target: Neu5Ac(a2-6)Gal(b1-4)GlcNAc(b1-6)[Gal(b1-3)]GalNAc
# Outline: as §1
# [52] = biological target: Neu5Ac(a2-8)Neu5Ac
# Outline: as §1
# [53] = biological target: Neu5Gc(a2-3)Gal(b1-3)GlcNAc
# Outline: as §1
binder,measurement,setting,value
XL-35 (Xenopus laevis) (protein) MLVHILLLLVTGGLSQSCDPVVIVASKNMVKQLDCDKFRNCKEIKDSNEEAQDGIYTLTSPDGISYQTFCDMTTNGGGWTLVASVHENNMAGKCTIGDRWSSQQGNRADYPEGDGNWANYNTFGSAGGATSDDYKNPGYYDIEAYNLGVWHVPNKTPLSVWRNSSLQRYRTTDGILFKHGGNLFSLYRIYPVKYGIGSCSKDSGPTVPVVYDLGSANLTASFYSPGFRSQFTPGYIQFRPINTEKAALALCPGMKMESCNVEHVCIGGGGYFPEADPRQCGDFAAYDFNGYGTKKFNSAGIEITEAAVLLFYL,glycan array binding signal (z-score),[1],-0.108
same,glycan array binding signal (z-score),[2],-0.184
same,glycan array binding signal (z-score),[3],-0.215
same,glycan array binding signal (z-score),[4],0.014
same,glycan array binding signal (z-score),[5],0.358
same,glycan array binding signal (z-score),[6],-0.021
same,glycan array binding signal (z-score),[7],-0.322
same,glycan array binding signal (z-score),[8],-0.477
same,glycan array binding signal (z-score),[9],-0.202
same,glycan array binding signal (z-score),[10],20.3
same,glycan array binding signal (z-score),[11],-0.131
same,glycan array binding signal (z-score),[12],-0.053
same,glycan array binding signal (z-score),[13],6.12
same,glycan array binding signal (z-score),[14],2.36
same,glycan array binding signal (z-score),[15],0.152
same,glycan array binding signal (z-score),[16],15.9
same,glycan array binding signal (z-score),[17],-0.227
same,glycan array binding signal (z-score),[18],-0.337
same,glycan array binding signal (z-score),[19],-0.171
same,glycan array binding signal (z-score),[20],-0.474
same,glycan array binding signal (z-score),[21],0.794
same,glycan array binding signal (z-score),[22],-0.066
same,glycan array binding signal (z-score),[23],0.777
same,glycan array binding signal (z-score),[24],0.078
same,glycan array binding signal (z-score),[25],-0.452
same,glycan array binding signal (z-score),[26],0.818
same,glycan array binding signal (z-score),[27],-0.027
same,glycan array binding signal (z-score),[28],-0.078
same,glycan array binding signal (z-score),[29],0.078
same,glycan array binding signal (z-score),[30],0.158
same,glycan array binding signal (z-score),[31],1.05
same,glycan array binding signal (z-score),[32],0.95
same,glycan array binding signal (z-score),[33],0.094
same,glycan array binding signal (z-score),[34],-0.01
same,glycan array binding signal (z-score),[35],-0.058
same,glycan array binding signal (z-score),[36],4.54
same,glycan array binding signal (z-score),[37],-0.156
same,glycan array binding signal (z-score),[38],-0.086
same,glycan array binding signal (z-score),[39],-0.092
same,glycan array binding signal (z-score),[40],0.065
same,glycan array binding signal (z-score),[41],0.335
same,glycan array binding signal (z-score),[42],-0.518
same,glycan array binding signal (z-score),[43],-0.21
same,glycan array binding signal (z-score),[44],0.775
same,glycan array binding signal (z-score),[45],-0.241
same,glycan array binding signal (z-score),[46],-0.04
same,glycan array binding signal (z-score),[47],-0.2
same,glycan array binding signal (z-score),[48],-0.115
same,glycan array binding signal (z-score),[49],0.009
same,glycan array binding signal (z-score),[50],-0.112
same,glycan array binding signal (z-score),[51],0.356
same,glycan array binding signal (z-score),[52],-0.216
same,glycan array binding signal (z-score),[53],-0.235
